# Compounds with a hit are over-represented: about 19% of the library has one in this group of screens.
# DT40 TDP1 no CPT: qHTS for Inhibitors of human tyrosyl-DNA phosphodiesterase 1 (TDP1): qHTS in cells in absence of CPT; Potency, µM (series often up to 46.2 µM), most hits filed as inhibitors; DT40 Tdp1-/- hTDP1 cells, no CPT, ATP luminescence, 48 h; actives 15% (n = 420,000); also: nearly all actives have a fitted effect of over 55% in size
#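 Readout: luminescence from CellTiter-Glo after 30 min in the dark at RT. Cells: DT40 Tdp1-/- with stable hTDP1, 400/well. Exposure: compounds alone, ≥48 hr, 37 °C.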
# HT1080-NT tox: qHTS for induction of synthetic lethality in tumor cells producing 2HG: qHTS for the HT-1080-NT fibrosarcoma cell line | actives 1.6% (n = 360,000) | HT-1080-NT fibrosarcoma viability, CellTiter-Glo ATP luminescence, 48 h | Potency, µM (top dose mostly 46.1 µM), actives largely listed as cytotoxic;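 also: NT is the 2HG producing partner of a matched IDH1 knockdown line; nearly all actives have a fitted effect of over 55% in size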
#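 Viability of the 2HG-overproducing fibrosarcoma line after 48 hours of compound exposure at 37 degrees C was determined by luminescence with CellTiter-Glo, and concentration-effect curves were then fitted and categorized.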
# IL-1B inflam inh: qHTS for Inhibitors of Inflammasome Signaling: IL-1-beta AlphaLISA Primary Screen. THP-1 LPS/ATP IL-1B secretion, AlphaLISA, 16 h; stronger effect = lower value. activity change, % at 57.5 µM. actives 4.7% (n = 360,000). AID 743279, 2014; in the data active = activity change below about -50%; inconclusive = mostly about -30% to -49%
#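 THP-1 cells pretreated 1 hr with compounds (up to 57.5 uM final), then stimulated with LPS (250 ng/mL final) plus ATP (1.25 mM final); secreted IL-1B measured by AlphaLISA after 16 hr, decreased signal indicating inhibition.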
# HT1080 IDH1KD tx: qHTS for induction of synthetic lethality in tumor cells producing 2HG: qHTS for the HT-1080-IDH1KD cell line; HT-1080 IDH1 knockdown viability, ATP luminescence, 48 h; Potency, µM (highest dose often 46.1 µM), hits mostly cytotoxic; actives 2% (n = 360,000); AID 686971, 2013
#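 Cytotoxicity counter-line: IDH1KD HT-1080, 48 h, CellTiter-Glo. Curves classed by r2, magnitude and activity.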
# DT40 TDP1 CPT: qHTS for Inhibitors of human tyrosyl-DNA phosphodiesterase 1 (TDP1): qHTS in cells in presence of CPT. chicken DT40 Tdp1-/-;hTDP1 cells + 20 nM CPT, ATP luminescence, 48 h. Potency, µM (titrated, usually from 46.2 µM), hits mostly inhibitors. actives 12% (n = 420,000). AID 686979, 2013; also: nearly all actives have a fitted effect of over 55% in size
#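 Chicken DT40 Tdp1-/- cells complemented with human TDP1, 400 cells/well, exposed to compounds plus 20 nM camptothecin for at least 48 h at 37 C; viability read as ATP content by CellTiter-Glo luminescence.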
# Numbers stand for hits; 0 = inactive; ? = inconclusive; - = not tested or not shown; [ ] = remark or other dose. Unless noted, calls follow the shape of the dose curve; as a rule, active = well fitted curve in the direction sought with a large enough effect; inconclusive = small, poorly fitted or top-dose-only effect, or another doubt; inactive = no such curve, though single readings can be large; an effect the other way counts as inactive or inconclusive.
SMILES,DT40 TDP1 no CPT,HT1080-NT tox,IL-1B inflam inh,HT1080 IDH1KD tx,DT40 TDP1 CPT
O=C(N/N=C/c1cccnc1)c1cccc(Br)c1,0,0,0,0,0
COc1ccc(CCCN2CCC(CN3C(=S)NC[C@@H]3Cc3ccccc3)CC2)cc1OC,0,0,0,0,0
CCCCC[C@@H]1C=C(C(=O)O)[C@H](c2ccc(Br)cc2)N1S(=O)(=O)c1ccc(C)cc1,0,0,0,0,0
O=C(O)CN1C(=O)/C(=C/C=C/c2ccccc2)SC1=S,?,0,0,0,?
CCC(=O)Nc1nc(-c2ccc3c(c2)CC(C)N3S(C)(=O)=O)cs1 (centres undefined),16.4µM,0,0,0,?
CCCCn1c(N)c(N(CCOC)C(=O)c2ccc(Cl)c(S(=O)(=O)N3CCCCC3)c2)c(=O)[nH]c1=O,0,0,0,0,0
NC(=O)C1(N2CCCCC2)CCN(Cc2ccc(Br)cc2)CC1,16.4µM,0,0,0,?
Cc1nc(N)nc(Nc2ccc(C#N)cc2)c1Br,?,0,0,0,?
Cc1ccc(-c2cc(C(F)(F)F)n3nc(C(=O)Nc4sc5c(c4C#N)CCC(C)C5)cc3n2)cc1 (centres undefined),0,-,-,-,0
O=[N+]([O-])c1ccc(N=Cc2sc3ccccc3c2O)cc1,0,0,0,0,0
Cc1cc(=O)n2[nH]c(-c3ccc(F)cc3)nc2n1,?,0,0,0,?
Cc1cccc(NC(=O)c2cc(-c3ccc(C)s3)nc3ccccc23)n1,13µM,?,0,?,18µM
CCOC(=O)N1CCN(C(=O)CCc2c(C)nc3c(c(C)nn3-c3ccc(C)c(C)c3)c2C)CC1,16.4µM,0,0,0,?
COC(=O)c1cc(NC(=O)c2ccccc2)c(=O)oc1/C=C/Nc1ccc(Oc2ccccc2)cc1,23.1µM,0,0,0,0
COCCNC(=O)C(c1c[nH]c2ccccc12)N(C(=O)c1snc(C(N)=O)c1N)c1cccc(OC)c1 (centres undefined),0,0,0,0,?
O=C(Nc1ccc(O)cc1)/C(=C\C=C\c1ccccc1)NC(=O)c1ccccc1,16µM,0,0,0,?
CC(=O)Oc1ccc(OC(C)=O)c2c1CC(C)=C(C)C2,13µM,0,0,0,13µM
COc1ccc(NC(=O)C2CC(c3c(F)cccc3Cl)=NO2)cc1 (centres undefined),?,0,0,0,0
COc1cccc(C(NC(C)=O)c2ccc3cccnc3c2O)c1 (centres undefined),0.92µM,0,0,?,0.731µM
COc1ccc(OC)c2sc(N3CCN(C(=O)CCS(=O)(=O)c4ccc(F)cc4)CC3)nc12,20.6µM,-,-,-,18.4µM
CC(C)SC1=NC(C)(C)C=C(/C=C/c2c(Cl)cccc2Cl)N1,?,?,-82,21µM,?
COc1ccc(C2C(=O)N(C3CCCCCC3)CC(=O)N2Cc2ccccc2)cc1OC (centres undefined),?,0,0,0,?
COc1ccc(C)cc1S(=O)(=O)N1CCC(C(=O)NCCC2=CCCCC2)CC1,?,0,0,0,?
COc1ccccc1CNC(=O)c1oc2ccc(S(=O)(=O)N3CCCCC3)cc2c1C,7.3µM,-,-,-,6.5µM
CCC(C)(C)n1nnnc1C(c1cccs1)N1CCc2ccccc21 (centres undefined),16µM,0,0,0,29µM
SMILES,DT40 TDP1 no CPT,HT1080-NT tox,IL-1B inflam inh,HT1080 IDH1KD tx,DT40 TDP1 CPT
COc1cccc(/C=N/NC(=O)c2cc3c(OC)ccc(OC)c3[nH]2)c1O,4.11µM,?,0,25.9µM,6.51µM
COc1cccc(CSc2nc(N)cc(N)n2)c1,0,0,0,0,0
COC(=O)c1ccccc1NC(=O)CCCCCn1nnc2ccccc2c1=O,0,0,0,0,0
CCN1C(=O)C(=O)N(Cc2ccc(OC)c(F)c2)C1=O,?,0,0,0,0
COc1ccc(NC(=O)c2c(C)oc3ccc(O)c(CN4CCCCCC4)c23)cc1Cl,?,-,-,-,26µM
COc1cc(CC(=O)Nc2cccc(SC)c2)cc(OC)c1OC,10µM,0,0,0,?
Cc1ccc(-c2cccc(C(=O)NCc3ccccc3)n2)c2ccccc12,?,?,0,?,?
Cc1ccc(NS(=O)(=O)c2cc(Br)cc3c2N(C(=O)C2CC2)CC3)cc1C,2.1µM,-,-,-,2.6µM
COc1ccc(S(=O)(=O)NCC2(N3CCOCC3)CCCCC2)cc1OC,0,0,0,0,0
Cc1ccc(NC(=O)c2cncc(Br)c2)cc1S(=O)(=O)N(C)C,15µM,0,0,0,?
COc1ccc(N(C)C(=O)c2ccc3c(Cl)c4c(nc3c2)CCCC4)c(OC)c1,0,?,?,?,?
COc1cc(C#Cc2c(-c3cncn3C)n(C)c3ccc(-c4ccc(OC)c(OC)c4)cc23)cc(OC)c1,?,0,0,?,?
CCOc1ccc(N2CC(C(=O)Nc3cccc(C)c3C)CC2=O)cc1 (centres undefined),0,0,0,0,0
C=C1C=C(C(F)F)n2ncc(C(=O)NCc3ccccc3OC)c2N1,?,-,-,-,10µM
COc1ccc(CCNC(=O)CN(c2cc(C)cc(C)c2)S(=O)(=O)c2c(C)noc2C)cc1OC,18µM,0,0,0,?
c1ccc(COc2ccccc2CNc2nn[nH]n2)cc1,0,0,0,0,0
NC(N)=Nc1ccc(C=C2C=Cc3ccccc32)cc1,9.2µM,0,-68,?,9.2µM
O=C(CC1C(=O)Nc2ccccc2N1CC(=O)N1CCCC1)Nc1ccc(Br)cc1 (centres undefined),0,0,0,0,0

# Source: PubChem BioAssay
